Measurements as given in PubChem BioAssay (NCI).
This is part of a sample that, as a whole, favours compounds with a hit. Of some 79,000 tested, about 15% had one in any assay. No stated cut-off is given here; in the data, active means growth inhibition above about 70%; inactive means the rest.

Experiments:
[1] = NCI Yeast Anticancer Drug Screen. Data for the rad50 strain (AID 155);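 further: 0% = growth of vehicle-only cultures of the same strain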; settings: S. cerevisiae rad50 strain growth inhibition; at 50.0 µM; active compounds read high
Method in brief: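 DNA repair mutant yeast, compound exposure, growth read-out; inhibition is taken relative to vehicle.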

[2] = NCI Yeast Anticancer Drug Screen. Data for the mec2-1 strain (AID 157); settings: S. cerevisiae mec2-1 strain, at 50.0 µM, active compounds read high
Method in brief: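 Strain: mec2-1 (DNA repair/cell cycle alteration). Compound exposure, then growth measured; inhibition expressed relative to vehicle.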

[3] = NCI Yeast Anticancer Drug Screen. Data for the sgs1 mgt1 strain (AID 161);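 further: 0% = growth of cultures given vehicle only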; settings: S. cerevisiae sgs1 mgt1 strain, at 50.0 µM, active compounds read high
Method in brief: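 Test agents were incubated with a DNA-repair-mutant yeast strain. Growth was then read and compared against vehicle-treated controls.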

[4] = NCI Yeast Anticancer Drug Screen. Data for the cln2 rad14 strain (AID 165);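 further: 0% = growth equal to vehicle treated cultures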; settings: S. cerevisiae cln2 rad14 strain, at 50.0 µM, active compounds read high
Method in brief: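 Compounds are applied to the cln2 rad14 yeast strain, and growth is then compared with that of vehicle-treated cultures to give inhibition.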

[5] = NCI Yeast Anticancer Drug Screen. Data for the bub3 strain (AID 167); settings: S. cerevisiae bub3 mutant strain, at 50.0 µM, active compounds read high
Method in brief: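 In this screen, a yeast mutant lacking normal mitotic checkpoint function is challenged with compound. Relative growth versus vehicle gives the inhibition value.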

[6] = NCI Yeast Anticancer Drug Screen. Data for the mlh1 rad18 strain (AID 175); settings: S. cerevisiae mlh1 rad18 strain growth inhibition; at 50.0 µM; active compounds read high
Method in brief: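 Read-out is yeast growth inhibition, calculated against vehicle-only controls. The compound was applied to a strain engineered with DNA damage repair alterations.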

Measured: growth inhibition

Cc1ccc(S(=O)(=O)CCC(=O)c2ccccc2)cc1
inactive: [1] 9.3% | [2] 16% | [3] 0.95% | [4] 1.3% | [5] 3.25% | [6] 14.6%

Cc1ccc(N=NC(C2=NC(=O)CS2)c2nc3ccccc3[nH]2)cc1 (stereo unspecified)
inactive: [1] -55% | [2] -31% | [3] -52.8% | [4] -44.8% | [5] -56% | [6] -73.8%

O=C1CN(Cc2ccc(Cl)cc2)CC(=O)N2CCCN12
inactive: [1] 20.8% | [2] 8% | [3] 19.7% | [4] 18.2% | [5] 10.8% | [6] 16.4%

CSc1nc(N)n2nc(C3CC3)cc2n1
inactive: [1] 5.5% | [2] -10.8% | [3] 16.1% | [4] 21.4% | [5] 15.9% | [6] 3.4%

CN(C)c1nnnn1Cc1ccccc1
inactive: [1] -1.35% | [2] -3.8% | [3] -7.25% | [4] -26.3% | [5] 5.65% | [6] 1.8%

Cc1cnc2nc(C)c(C)nc2n1
inactive: [1] 12.3% | [2] 1.55% | [3] 2.35% | [4] -0.95% | [5] -0.85% | [6] 4.95%

C=CC(C)n1cnc2c1c(=O)n(C)c(=O)n2C (stereo unspecified)
inactive: [1] -5.1% | [2] -9.35% | [3] -11.2% | [4] -35% | [5] -5.4% | [6] 2.8%

CCOC(=O)CNCc1ccc(Cl)c(Cl)c1
inactive: [1] 16.1% | [2] 4.15% | [3] 28.2% | [4] -15.6% | [5] 26.9% | [6] 21.9%

CC(C)(C)NC(=O)Oc1cccnc1
inactive: [1] 7.1% | [2] -4.6% | [3] -12.6% | [4] -42.4% | [5] 27.6% | [6] 8%

CCC(SC(C)=O)C(=O)O (stereo unspecified)
inactive: [1] 13% | [2] -16.1% | [3] 2.65% | [4] 14.4% | [5] -2.05% | [6] 9.5%

COc1ccc2nccc(C(=O)CCC3CCN(C(=O)c4ccc([N+](=O)[O-])cc4)CC3C(CBr)CCBr)c2c1 (stereo unspecified)
inactive: [1] 16.7% | [2] 6.35% | [3] 26.6% | [4] -1.85% | [5] 6.2% | [6] 34.2%

CCCOCC(O)CNCCNCC(O)COCCC (stereo unspecified)
inactive: [1] 4.1% | [2] -2.7% | [3] 8.15% | [4] -34.5% | [5] -3.65% | [6] 7.3%

CC(C)OC(=O)C1CCC(=O)N1 (stereo unspecified)
inactive: [1] 12.1% | [2] -6.25% | [3] -7.4% | [4] -84.1% | [5] 19% | [6] -20.4%

CCc1ccc(NC(=O)c2cc(OC)c(OC)c(OC)c2)cc1
inactive: [1] 1.1% | [2] 29.4% | [3] 2.6% | [4] -12.3% | [5] 17.5% | [6] 29.2%

O=S(=O)(c1ccccc1)N1CCCCC1
inactive: [1] -23.3% | [2] 5.05% | [3] 3.45% | [4] -33% | [5] 29.5% | [6] 25.6%

CC1CNC(C)(C)O1 (stereo unspecified)
inactive: [1] 36.5% | [2] 10.9% | [3] 18.9% | [4] 23.6% | [5] 11.6% | [6] 29.4%

Cc1cc(=O)n(-c2ccc([N+](=O)[O-])cc2)c(C)c1C(=O)O
inactive: [1] 3.25% | [2] -2.4% | [3] 4.85% | [4] -0.15% | [5] 7.9% | [6] -1.65%

O=C(C1OC1c1ccccc1)C1OC1c1ccccc1 (stereo unspecified)
inactive: [1] -6.05% | [2] 10.2% | [3] 9.55% | [4] -12.4% | [5] 62.1% | [6] 37%

O=C1CC(c2ccccc2)Oc2ccccc21 (stereo unspecified)
inactive: [1] -24.5% | [2] -58.1% | [3] -16.8% | [4] 8.2% | [5] -25.2% | [6] -24.1%

O=C1NC(CCl)(CCl)CO1
inactive: [1] 4.15% | [2] 8.85% | [3] -1.7% | [4] 5.45% | [5] -2.05% | [6] 10.1%

CCCCCNC(=O)CCC
inactive: [1] 22.6% | [2] 1.2% | [3] 25.6% | [4] 5.6% | [5] 7.05% | [6] 40.9%
